Source: article PMC4552634, “A New Set of Chemical Starting Points with Plasmodium falciparum Transmission-Blocking Potential for Antimalarial Drug Discovery” (PLoS ONE, 2015)
Like-named read-outs stand apart in the source and are kept apart here. Among all 13,000 compounds or so, about 3,200 (25%) showed an effect of 50% or more. This is one part of the list.

System: P. falciparum stage V gametocytes
Design: BacTiter-Glo ATP luminescence viability of purified stage V gametocytes in 384-well plates, per cent inhibition versus DMSO
Conditions: 48 h, 5 µM, inhibitor

Structure (SMILES)	% Inhibition [%]	% Inhibition (% Inhibition) [%]
Nc1c(C(=O)NCCCCN2CCN(c3nsc4ccccc34)CC2)sc2ccccc12 [TCMDC-137254]	-32.13	–
Oc1ccc(CCNc2nc(NCCCOc3cc(CN4CCCCC4)ccc3F)nc(N3CCNCC3)n2)cc1 [TCMDC-134044]	66.8	–
CC(=O)Nc1ccc(CN2CCC(NC(=O)c3ccc(-c4cccc(OC(C)C)c4)s3)CC2)cc1 [TCMDC-134335]	1.059	–
Fc1cccc2sc(Nc3nc(-c4ccccn4)cs3)nc12 [TCMDC-125542]	81.67	–
CCn1cc(-c2cc(C(=O)Nc3ccc(OC)cc3C)c3ccccc3n2)c(C)n1 [TCMDC-124457]	71.47	–
COc1ccc(NC(=O)Nc2cc(C)nc3cccnc23)cc1Cn1ccnc1 [TCMDC-140647]	-24.24	–
CCn1ccc2c(N3CCCS3(=O)=O)cc(C(=O)N[C@@H](Cc3ccccc3)[C@H](O)CNC3CCCCC3)cc21 [TCMDC-135315]	41.25	–
O=C(Nc1ccc2ccccc2n1)c1ccccc1-c1ccccc1 [TCMDC-125339]	-5.994	–
S=C(NCCCCCN1CCC(c2c[nH]c3ccccc23)CC1)Nc1cccc(I)c1 [TCMDC-139203]	89.1	–
CC(=O)c1c[nH]c2ccc(/C=C/C(=O)NC3CCC(CCN4CCc5ccc(C#N)cc5CC4)CC3)cc12 (stereo not drawn) [TCMDC-139781]	8.041	–
CC(C)N1CCN(CCCCNc2c3ccccc3nc3ccccc23)CC1 [TCMDC-137573]	93.57	–
COc1cccc(C2=CC(C)(C)Oc3cc(OCCN(C)C)ccc32)c1 [TCMDC-131403]	8.416	–
Cc1ccc2[nH]c3c(NCCN(C)C)ncnc3c2c1 [TCMDC-124581]	-20.4	–
CCCC(C)NC(=O)[C@H]1CNCCN1C(=O)CCCc1ccccc1 (stereo partly drawn) [TCMDC-141270]	1.864	–
O=c1ccc2ccc(F)cc2n1CCN1CCC(NCc2ccc(-c3ccccn3)s2)CC1 [TCMDC-135133]	2.874	–
CN(C)c1ccc(-c2cscc2C(=O)NC2CCCN(Cc3cccnc3)C2)cc1 (centres unmarked) [TCMDC-134489]	34.49	–
O=C1C(c2ccccc2)=C(Nc2ccc(Cl)cc2)c2ccccc21 [TCMDC-125493]	32.25	–
O=c1cc(NCCCNCc2scc3c(Cl)cc(C(F)(F)F)nc23)[nH]c2ccccc12 [TCMDC-141146]	31.07	–
Cc1ccc(Cl)cc1NC(=O)c1c(-c2ccccc2Cl)noc1C [TCMDC-124175]	-15.67	–
CN(Cc1ccccc1)C1CCCN(c2cc(NC(=O)c3ccc(F)cc3)ccn2)C1 (centres unmarked) [TCMDC-135021]	-22.03	–
COc1ccc2nccc([C@@H](O)CN3CCC(NCc4nc5c(cc4Cl)SCC(=O)N5)C(F)C3)c2c1 (some centres unmarked) [TCMDC-141679]	–	-19.09
C=C1C(C(=O)OCC)=CN(CC)c2cc(O[C@H]3CCN(C(=O)OC(C)(C)C)C3)ccc21 [TCMDC-135646]	47.67	–

Structure (SMILES)	% Inhibition [%]	% Inhibition (% Inhibition) [%]
N#Cc1cc([N+](=O)[O-])ccc1-n1nc(-c2cccc(Cl)c2)n(Cc2ccco2)c1=S [TCMDC-134717]	102.9	–
CS(=O)(=O)CCNCc1nc(-c2ccc3c(Nc4ccc(Oc5ccccn5)cc4)ccnc3c2)cs1 [TCMDC-138438]	-37.4	–
COc1ccc(CN2CCN(CCOC(c3ccccc3)c3ccc(Cl)cc3)CC2)c(O)c1 (centres unmarked) [TCMDC-135692]	28.74	–
CN(C)C(=O)n1cnc(S(=O)(=O)N(C)c2ccc(Cl)cc2)n1 [TCMDC-134395]	5.684	–
CCN(CC)CCCNCc1ccc(-c2ccc(C(F)(F)F)cc2)cc1 [TCMDC-141087]	65.86	–
Cc1ccc(-c2cnc(N)c3cc(-c4ccnc(N)n4)ccc23)cc1 [TCMDC-134544]	25.6	–
O=C(/C=C/c1ccc(Cl)c(Cl)c1)N1CCC(CCN2CCc3[nH]c4ccccc4c3C2)CC1 [TCMDC-134173]	-40.99	–
Cc1cc(NC(=O)c2cccs2)ccc1OC1CCN(Cc2ccc(C#N)cc2)CC1 [TCMDC-133954]	61.72	–
O=C(Nc1ccc(-c2nc3cc4ccccc4cc3[nH]2)cc1)c1cccc(Br)c1 [TCMDC-123806]	-9.366	–
Cc1cc(-c2ccc(S(=O)(=O)Nc3cc4c(cc3OC(C)C)CCN(C)CC4)cc2)ccc1Cl [TCMDC-141488]	42.37	–
Cc1cccc2[nH]c(-c3ccc(-c4cccc(NC(=O)Nc5ccsc5)c4)cc3)nc12 [TCMDC-133217]	-11.37	–
CC(C)CCNC(=O)[C@@H]1[C@H]2C(=O)N(C3CCCCC3)C(=O)[C@H]2[C@H]2C=C[C@@H]3C(c4ccc(C(C)(C)C)cc4)=NO[C@@H]3N21 [TCMDC-139763]	-31.5	–
O=C(NCc1ccccc1)Nc1ccc(-c2cccc(-c3nc4ccc(C(F)(F)F)cc4[nH]3)c2)cc1 [TCMDC-133160]	-18.34	–
COc1cc(-c2cc(-c3ccc(OCCN(C)C)cc3)[nH]c2-c2ccncc2)ccc1Cl [TCMDC-141251]	-2.677	–
Cc1ccc(C(C#N)c2ccc3c(C(F)(F)F)cc(C(F)(F)F)nc3n2)cc1 (centres unmarked) [TCMDC-123762]	-33.32	–
COc1ccc2nccc([C@@H](O)CN3CCC(NC(=O)C(c4ccsc4)N4CCN(c5ccccc5)CC4)CC3)c2c1 (some centres unmarked) [TCMDC-140985]	-15.82	–
O=C(NCCSCc1c(F)cccc1Cl)c1cnc2c(c1)nc(-c1cnc(-c3ccccc3)[nH]1)n2CCc1cnc[nH]1 [TCMDC-139691]	-6.07	–
COc1ccc(-c2ccnc(-c3cccc(-c4ccccn4)n3)c2)cc1 [TCMDC-125008]	155.4	–
Cc1nc(C)c(CC(=O)Nc2ccc(-c3cccc(-c4nc5ccc(C(F)(F)F)cc5[nH]4)c3)cc2)s1 [TCMDC-136996]	-50.06	–
CC(C)c1ccc(NC(=O)NCC2CCCN(CCCCCNC(=O)/C=C/c3ccc(Cl)c(Cl)c3)C2)cc1 (centres unmarked) [TCMDC-139519]	58.09	–
COc1ccc(/C=C/C(=O)Nc2ccc(-c3ccncc3)cc2)cc1CCCN(C)C [TCMDC-132082]	72.07	–
Clc1cccc(CNC2CCN(CC3CCCCC3)CC2)c1 [TCMDC-141659]	7.676	–

Structure (SMILES)	% Inhibition [%]	% Inhibition (% Inhibition) [%]
O=C(/C=C/c1ccc(Cl)c(Cl)c1)NCCCCCN1CCCC(CNC(=O)/C=C/c2ccccc2)C1 (centres unmarked) [TCMDC-139582]	30.13	–
COC(=O)c1ccc2nc(-c3cc(OC)c(O)c(C(=O)NC4CCN(Cc5ccccc5)CC4)c3)[nH]c2c1 [TCMDC-140427]	6.107	–
COc1cccc(-c2cc3nc4c(c(NCCCn5ccnc5)n3n2)CCCC4)c1 [TCMDC-124388]	-20.83	–
Cc1cc2c(NC(=O)NC3CCN(CCc4cccc(Cl)c4)CC3)cccc2cn1 [TCMDC-141801]	1.957	–
CCc1cn2c3c(cc(C(=O)N[C@@H](Cc4ccccc4)[C@H](O)CN[C@@H](C)CC)cc13)N(C)S(=O)(=O)CC2 [TCMDC-135801]	46.03	–
Cc1cc(NC(=O)NCCN2CCC(NC(=O)c3ccc(F)cc3)CC2)c2ccccc2n1 [TCMDC-136173]	91.01	–
O=C(/C=C/c1cccc(Cl)c1)N1CCC(C(O)CN2CCC3(CC2)CN(C(=O)/C=C/c2cccc(Cl)c2)c2ccccc23)CC1 (stereo not drawn) [TCMDC-134543]	57.97	–
CCCCCCN1CCCN(Cc2ccc(C(=O)Nc3ccc(F)c(F)c3)cc2)CC1 [TCMDC-136392]	-27.76	–
COc1ccc2nccc([C@@H](O)CN3CCC(NCc4ccc5sc(=O)[nH]c5c4)CC3)c2c1 [TCMDC-141199]	32.68	–
Cc1ccc(CN2CCCN(Cc3ccc(C(=O)Nc4ccc(Cl)cc4)cc3)CC2)s1 [TCMDC-136414]	86.68	–
COc1ccc(CN(C)CCCc2ccc(NC(=O)Cc3ccc4nc(-c5ccccc5)ccc4c3)cc2)cc1OC [TCMDC-131845]	17.3	–
Cc1ccc(Nc2nccc(NCC(O)c3cccc(F)c3)n2)cc1 (stereo not drawn) [TCMDC-136572]	-5.913	–
O=C(NCCCCCN1CCCN(C(=O)Nc2ccc(Cl)c(C(F)(F)F)c2)CC1)C1CC1c1ccc(Cl)c(Cl)c1 (stereo not drawn) [TCMDC-136255]	-20.94	–
O=C(NCCCCN1CCCC2c3ccc(O)cc3CCC21)c1ccc(-c2ccccc2)cc1 (centres unmarked) [TCMDC-139083]	–	-83.61
COc1cc(Cc2cnc(N)nc2N)cc(OCC(C)(C)C(=O)O)c1OC [TCMDC-137887]	-9.297	–
CC(=O)c1cccc2c(NC(=O)Nc3ccc4nccc(N5CCN(C)CC5)c4c3)cccc12 [TCMDC-139345]	-42.22	–
Cc1cc(O)c2c(c1)OC(C)(C)C=C2C1=CCN(Cc2ccccc2)CC1 [TCMDC-131313]	-37.74	–
CCC(CCON1C(N)=NC(N)=NC1(C)C)c1ccc(Cl)cc1 (centres unmarked) [TCMDC-131710]	30.1	–
Nc1nc(N)c2c(ccc3nccc32)[nH]1 [TCMDC-124301]	-21.41	–
NC(=O)c1ccsc1NC(=O)CNC(c1ccc(F)cc1)c1cccs1 (centres unmarked) [TCMDC-125036]	5.053	–
Cc1noc(C)c1-c1ccc2c(Nc3ccccc3C(C)(C)C)c(C(=O)NC3CCCC3)cnc2c1.Cl [TCMDC-136365]	-46.26	–
